# Records with an inconclusive call do not appear. A call without a number means that no potency is given here. Unmarked numbers belong to inactive results. The source made the active and inactive calls. The call rests on the fitted dose curve.
# Experiment: qHTS assay to identify small molecule antagonists of the estrogen receptor alpha (ER-alpha) signaling pathway using the BG1 cell line (AID 743080);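 further: BG1 cells stimulated with 17beta-estradiol alongside compound; nearly all actives have a fitted effect of over 25% in size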
# Settings: BG1Luc4E2 ERE-luciferase antagonist mode, luminescence; series mostly up to 70.3 µM; activity change, negative = inhibition: at the top concentration
# Outline: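 BG1-Luc-4E2 cells (endogenous full-length ER-alpha, stable 4×ERE-luciferase) were starved 5 days in phenol-red-free medium with 10% charcoal-stripped FBS, plated 24 h, then given compound plus 17beta-estradiol for 21.5 h at 37 C; ONE-Glo luminescence read after 30 min.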
Compound,Potency,"activity change, negative = inhibition [%]"
CN(C)c1nc(=O)n(C2CCCCC2)c(=O)n1C,inactive,
Clc1ccc(C(Cl)(Cl)Cl)cc1,inactive,
CCOP(=S)(OCC)SCn1c(=O)oc2cc(Cl)ccc21,inactive,
COc1ccc(O)c(C(C)(C)C)c1,inactive,
CCCCOCCOC(C)=O,,-1.06
CNC(=O)Oc1cccc2c1OC(C)(C)C2,inactive,
O=NN(c1ccccc1)c1ccccc1,inactive,
O=C(O)CF,inactive,
CCOP(=S)(OCC)SCSC(C)(C)C,inactive,
CCOS(=O)(=O)OCC,inactive,
ClC(Cl)=C(Cl)C(Cl)=C(Cl)Cl,inactive,
CC1(C)Cc2cccc(O)c2O1,inactive,
CC(C)COC(=O)c1ccccc1C(=O)OCC(C)C,,-2.35
N#Cc1cccnc1,inactive,
ClC(Cl)(Cl)c1ccccc1,inactive,
CCCCOCC1CO1 (stereo not given),inactive,
CCCCCCCCCCCCCl,inactive,
CCC1(c2ccc(N)cc2)CCC(=O)NC1=O (stereo not given),inactive,
C=C(C)C#N,inactive,
O=NN1CCOCC1,inactive,
c1ccc2c(c1)Nc1ccccc1S2,inactive,
CC[n+]1c(-c2ccccc2)c2cc(N)ccc2c2ccc(N)cc21,,-2.38
COc1ccc(C=O)cc1OC,inactive,
CC(C)Nc1nc(Cl)nc(NC(C)C)n1,inactive,
O=[N+]([O-])/N=C1\NCCN1Cc1ccc(Cl)nc1,inactive,
CCOC(=O)c1ccccc1N,inactive,
CN(C)P(=O)(N(C)C)N(C)C,inactive,
CCCCOC(=O)COC(=O)c1ccccc1C(=O)OCCCC,inactive,
CC(C)=CC1C(C(=O)OCc2cccc(Oc3ccccc3)c2)C1(C)C (stereo not given),inactive,
Clc1cccc(C(Cl)(Cl)Cl)n1,inactive,
